The list is not random: actives were taken first. Their share in the collection is about 2.6%.
ATXN2 expr inh – inhibitors of ATXN2 expression. HEK-293 ATXN2-luciferase reporter, luminescence, 24 h. Potency, µM (titrated, usually from 57 µM), most hits filed as inhibitors. actives 0.72% (n = 360,000); note: nearly all actives have a fitted effect of over 55% in size
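qHTS (up to 57 uM final) was run with 24 h compound exposure of reporter cells at 37 °C. Each well was multiplexed: SteadyGlo luminescence measured ATXN2-luciferase expression after a fluorogenic Gly-Phe-AFC viability readout (25 uM final).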
HepG2 tox-1 – kills HepG2 cells in TGF-b inhibitor counter-screen; HepG2 CAGA-GFP viability, ATP luminescence, 18 h; Potency, µM (doses to about 46.1 µM), hits mostly cytotoxic; actives 0.76% (n = 410,000); AID 588856
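CellTiter-Glo luminescence gave cytotoxicity after 18 hours at 37 degrees C. The cells were HepG2 CAGA-GFP in 1% FBS DMEM, stimulated with 500 pg/mL TGF-beta after compound addition. %Activity was normalised to no-cell wells (complete cell-killing) and DMSO (no toxicity), and curves were fitted and classified.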
uPA surface inh – cell surface uPA generation inhibition | cell surface uPA generation assay, qHTS | Potency, µM (highest dose often 38.3 µM), hits mostly inhibitors | actives 0.31% (n = 330,000); active = well fitted inhibition curve with a large enough effect; inconclusive = small, poorly fitted or top-dose-only effect; inactive = no such curve, though single readings can be large or run the other way; tested in mouse RAW 264.7 cells; note: nearly all actives have a fitted effect of over 55% in size
ATXN viability – cell viability loss in ATXN counter-screen; Potency, µM (doses to about 56.7 µM), usual class: cytotoxic; S2 cells (HEK-293 line with an ATXN2-luciferase reporter) viability, CellTiter-Fluor protease fluorescence, 24 h; actives 0.49% (n = 400,000); note: nearly all actives have a fitted effect of over 40% in size
Giardia killer – Giardia lamblia killing. Giardia lamblia trophozoite viability. activity change, % at 7.66 µM, hits read low. actives 0.15% (n = 340,000). AID 540267; in the data active = activity change below about -80%; inconclusive = between about -30% and that limit;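 note: parasites exposed to compound for two days anaerobically before the ATP read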
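Giardia trophozoites, 100 cells per well, were exposed to compounds for 48 hrs at 37 deg C under anaerobic conditions; viability was then read as ATP content by bioluminescence after 15-30 min at room temperature.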
TGFb SMAD3 inh – TGF-b pathway inhibition | HepG2 CAGA-GFP TGF-b/SMAD3 reporter, GFP fluorescence, 18 h; TGF-beta stimulated, 500 pg/mL final | Potency, µM (series often up to 46.1 µM), usual class: inhibitors | actives 1.2% (n = 410,000) | AID 588855; note: nearly all actives have a fitted effect of over 65% in size
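Inhibition of TGF-beta-driven CAGA-GFP reporter expression in HEPG2 cells is measured by cellular GFP fluorescence after 18 h stimulation with 500 pg/mL recombinant TGF-beta in 1% FBS medium at 37 degrees C.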
TGFb confirm – confirmation of TGF-b signaling inhibitors in HepG2 reporter cells; shares compounds with TGFb SMAD3 inh; HepG2 CAGA-GFP TGF-b reporter, GFP fluorescence, 18 h; cells stimulated with TGF-beta, 500 pg/mL; Potency, µM (titrated, usually from 46.1 µM), usual class: inhibitors; actives 63% (n = 1,600); note: nearly all actives have a fitted effect of over 65% in size
HepG2 tox-2 – counter-screen for TGF-b inhibitors: cytotoxicity in HepG2 cells; HepG2 CAGA-GFP viability, ATP luminescence, 18 h; cells stimulated with TGF-beta, 500 pg/mL; Potency, µM (series often up to 46.1 µM), most hits filed as inhibitors; AID 720535; shares compounds with TGFb SMAD3 inh; actives 27% (n = 1,600); note: nearly all actives have a fitted effect of over 70% in size
CCL64 TGFb inh – blocks TGF-b signaling in CCL64 reporter cells | shares compounds with TGFb SMAD3 inh | CCL64 CAGA-GFP reporter, TGF-b stimulated, GFP fluorescence, 18 h | Potency, µM (doses to about 46.1 µM), hits mostly inhibitors | actives 41% (n = 1,600); note: nearly all actives have a fitted effect of over 65% in size
COP TGFb inh – TGF-b inhibition validated with COP promoter | shares compounds with TGFb SMAD3 inh | HepG2 COP-GFP TGF-b reporter, GFP fluorescence, 18 h; cells stimulated by added recombinant TGF-beta | Potency, µM (titrated, usually from 46.1 µM), actives largely listed as inhibitors | actives 3% (n = 1,600) | AID 720537; note: nearly all actives have a fitted effect of over 70% in size
Of the large screens only hits and unclear results are named; the others gave an inactive call (follow-up assays come after a bar, where shown). Unless noted, calls come from the whole dose curve; as a rule, active = well fitted curve in the direction sought with a large enough effect; inconclusive = small, poorly fitted or top-dose-only effect, or another doubt; inactive = no such curve, though single readings can be large; an effect the other way counts as inactive or inconclusive.

COC(=O)c1ccc2nc(-c3ccco3)c(Cc3ccc(C)cc3)n2c1	TGFb SMAD3 inh inconclusive (no result: uPA surface inh, Giardia killer)
O=C(CSc1ncccn1)NNC(=O)c1ccccc1	none
Cc1ccc(SC(C)C(=O)NCc2ccncc2)cc1 (stereo not drawn)	TGFb SMAD3 inh inconclusive | TGFb confirm inconclusive | HepG2 tox-2 inactive | CCL64 TGFb inh inactive | COP TGFb inh inactive
CC(=O)N1c2ccc(S(=O)(=O)N3CCC(C(=O)Nc4cccc(C(F)(F)F)c4)CC3)cc2CC1C (stereo not drawn)	ATXN2 expr inh inconclusive, TGFb SMAD3 inh 11.2µM | TGFb confirm 16.4µM | HepG2 tox-2 inconclusive | CCL64 TGFb inh inactive | COP TGFb inh inactive
Nc1c(Cl)cc(C2=NCCn3c2c2ccccc2[n+]3[O-])cc1Cl	Giardia killer inconclusive
CS(=O)(=O)N1CCN(c2nc(-c3cccs3)nc3ccccc23)CC1	none (no result: ATXN2 expr inh, HepG2 tox-1, uPA surface inh, ATXN viability, TGFb SMAD3 inh)
CCOc1ccc(Br)cc1CC(=O)O	none
CCC1=Nc2cc(C(=O)NCc3ccco3)ccc2Sc2ccc(Cl)cc21	ATXN viability inconclusive, TGFb SMAD3 inh inconclusive
O=C(CNC(=S)N(Cc1ccccc1)Cc1ccccc1F)NCc1ccc(Cl)cc1	TGFb SMAD3 inh 13µM | TGFb confirm 13µM | HepG2 tox-2 inconclusive | CCL64 TGFb inh inconclusive | COP TGFb inh inactive
CN(Cc1cc(Cl)cc(Cl)c1)CC(C(=O)c1ccccc1)c1ccccc1 (stereo not drawn)	ATXN2 expr inh inconclusive, ATXN viability inconclusive, TGFb SMAD3 inh inconclusive
Cc1cccc(N2CCN(C(=O)c3cccc(-n4c(C)nc5cccnc54)c3)CC2)c1C	none (no result: ATXN2 expr inh, uPA surface inh, ATXN viability, Giardia killer)
COc1ccc(NS(=O)(=O)c2ccc(OC)c(OC)c2)cc1OC	TGFb SMAD3 inh inconclusive
c1ccc(Nc2ccccc2Nc2ccccn2)nc1	none (no result: uPA surface inh)
O=S(=O)(c1ccccc1F)N1CCN(Cc2cc3c(cc2Br)OCCO3)CC1	TGFb SMAD3 inh 13µM | TGFb confirm inconclusive | HepG2 tox-2 inactive | CCL64 TGFb inh inconclusive | COP TGFb inh inactive
Cc1cc(Cl)ccc1N=c1ssnc1Cl	TGFb SMAD3 inh 7.9µM | TGFb confirm 23µM | HepG2 tox-2 inconclusive | CCL64 TGFb inh inconclusive | COP TGFb inh inactive
Cc1cc(C(=O)N2CCN(C/C=C/c3ccccc3)CC2)cs1	TGFb SMAD3 inh 15.8µM | TGFb confirm inconclusive | HepG2 tox-2 inactive | CCL64 TGFb inh inactive | COP TGFb inh inactive
O=C1NC(Cc2ccc(O)cc2)c2nc3cc(F)c(F)cc3c(=O)n2-c2cc3ccccc3cc21 (stereo not drawn)	ATXN2 expr inh inconclusive, TGFb SMAD3 inh 16µM (no result: uPA surface inh, ATXN viability, Giardia killer) | TGFb confirm inconclusive | HepG2 tox-2 inconclusive | CCL64 TGFb inh inconclusive | COP TGFb inh inactive
Fc1cccc(CCN2C(=S)NC[C@@H]2CC2CCCCC2)c1	ATXN viability inconclusive, Giardia killer inconclusive, TGFb SMAD3 inh 14µM | TGFb confirm 16µM | HepG2 tox-2 inactive | CCL64 TGFb inh inconclusive | COP TGFb inh inactive
C[C@@H]1CN([C@@H](C)CO)C(=O)c2cccc(NC(=O)Nc3ccc(F)cc3)c2O[C@@H]1CN(C)Cc1ccc(Oc2ccccc2)cc1	ATXN2 expr inh inconclusive, uPA surface inh inconclusive, ATXN viability 18µM, TGFb SMAD3 inh 4µM | TGFb confirm 16µM | HepG2 tox-2 inconclusive | CCL64 TGFb inh 6.5µM | COP TGFb inh inactive
Cc1cnc(-n2ncc(C(=O)NCCN3CCOCC3)c2C2CC2)nc1-c1cccs1	none (no result: ATXN2 expr inh, HepG2 tox-1, uPA surface inh, Giardia killer, TGFb SMAD3 inh)
CCCCNC(=O)c1sc2ncnc(NCC3CCCO3)c2c1C (stereo not drawn)	none (no result: ATXN2 expr inh, HepG2 tox-1, uPA surface inh, Giardia killer, TGFb SMAD3 inh)
CC=Cc1cc2c(c(=O)o1)C(=O)C(O)C(C)O2 (stereo not drawn)	ATXN2 expr inh inconclusive, TGFb SMAD3 inh 11.2µM (no result: ATXN viability) | TGFb confirm 5.17µM | HepG2 tox-2 20.6µM | CCL64 TGFb inh inconclusive | COP TGFb inh inactive
C[C@@H]1CCCCO[C@H](CN(C)Cc2ccc(Cl)c(Cl)c2)[C@H](C)CN([C@@H](C)CO)C(=O)c2cc(NC(=O)Nc3ccc(F)cc3)ccc2O1	ATXN2 expr inh inconclusive, ATXN viability inconclusive, TGFb SMAD3 inh 10µM (no result: uPA surface inh, Giardia killer) | TGFb confirm 5.8µM | HepG2 tox-2 inconclusive | CCL64 TGFb inh 5.8µM | COP TGFb inh inactive
CN(C)CC/C=C1/c2ccccc2CSc2ccccc21	none (no result: ATXN2 expr inh, HepG2 tox-1, uPA surface inh, Giardia killer, TGFb SMAD3 inh)
Cn1nnnc1Sc1ncnc2scc(-c3ccccc3)c12	ATXN2 expr inh inconclusive, ATXN viability inconclusive, TGFb SMAD3 inh inconclusive
CCOc1ccc(NC(=O)c2cnc3sc(N4CCOCC4)nn3c2=O)cc1	none (no result: ATXN2 expr inh, uPA surface inh, ATXN viability, Giardia killer)
CC(C)n1ncc2c(C(=O)N3CCN(Cc4ccc(Cl)s4)CC3)cc(C3CC3)nc21	ATXN viability inconclusive, TGFb SMAD3 inh 10µM | TGFb confirm inconclusive | HepG2 tox-2 inactive | CCL64 TGFb inh inconclusive | COP TGFb inh inactive
Nc1ccc(-c2cc(NC=O)c3ncc(-c4cccc(C(F)(F)F)c4)n3c2)cn1	ATXN2 expr inh inconclusive, TGFb SMAD3 inh inconclusive (no result: uPA surface inh, Giardia killer)
O=C1C(Nc2ccc(O)cc2)=C/C(=N/S(=O)(=O)c2cccs2)c2ccccc21	ATXN2 expr inh 4µM, HepG2 tox-1 1.1µM, ATXN viability 8.9µM, TGFb SMAD3 inh 1µM | TGFb confirm 0.65µM | HepG2 tox-2 1µM | CCL64 TGFb inh 3.7µM | COP TGFb inh 1µM

Screens: PubChem BioAssay, National Center for Advancing Translational Sciences (NCATS)
